Calls of active or inactive are those of the source. Unless noted, no rule for the calls is given here.
Assays:
[1] = tested on: XIP peptide (Xip251-270) binding; experiment: XIP fragment 251-270 binding compounds – biochemical, small-molecule microarray, fluorescence 635/667 nm, 0.1 µg/mL protein, primary screen (AID 1182); conditions: fluorescent protein binding, 635 nm, higher = more signal, called active from +8 up or from −8 down
XIP peptide (Xip251-270) = experiment: compounds binding XIP fragment 251-270 – biochemical, small-molecule microarray, fluorescence 635/667 nm, 0.5 µg/mL protein, primary screen (AID 1183); conditions: fluorescence 635 nm, higher = more signal
[2] = blood-stage malaria parasite viability loss – strain 3D7, DAPI fluorescence, 100 nL, primary screen (AID 1184);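 also: parasites grown inside human red blood cells in medium with human serum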; conditions: P. falciparum 3D7 growth, 3 d, higher = more signal
[3] = target: Homeobox protein Hox-A13 (Mus musculus) (UniProt Q62424); experiment: disruptors of Hoxa13 oligonucleotide interaction – biochemical, fluorescence polarization, labeled oligonucleotide, primary screen (AID 1185); conditions: Hoxa13:DNA binding, 15 min, higher = more signal, called active from +8 up or from −8 down
Sequence of Homeobox protein Hox-A13 (Mus musculus) (Q62424 whole entry, looked up): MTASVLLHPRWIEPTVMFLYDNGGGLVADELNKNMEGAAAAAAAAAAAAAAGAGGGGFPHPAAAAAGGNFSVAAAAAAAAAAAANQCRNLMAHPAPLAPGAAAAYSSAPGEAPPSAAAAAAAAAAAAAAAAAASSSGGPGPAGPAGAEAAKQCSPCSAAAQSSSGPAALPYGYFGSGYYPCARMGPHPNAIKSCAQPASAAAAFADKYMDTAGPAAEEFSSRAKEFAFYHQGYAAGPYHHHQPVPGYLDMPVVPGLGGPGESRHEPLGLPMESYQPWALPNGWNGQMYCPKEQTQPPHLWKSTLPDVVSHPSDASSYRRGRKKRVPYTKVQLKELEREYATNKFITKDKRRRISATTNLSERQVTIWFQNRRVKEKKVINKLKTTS

[4] = blockers of DNA damage checkpoint Chk1 activation – imaging, HeLa, hydroxyurea, phospho-Chk1 antibody, percent positive cells, primary screen (AID 1186); conditions: hydroxyurea-induced phospho-Chk1 immunofluorescence imaging, higher = more signal
[5] = blockers of DNA damage checkpoint Chk1 activation – imaging, HeLa, hydroxyurea, phospho-Chk1 nuclear intensity, primary screen (AID 1187); conditions: hydroxyurea-induced phospho-Chk1 immunofluorescence imaging, higher = more signal

Structure (SMILES) | composite z-score [1] | composite z-score (XIP peptide (Xip251-270)) | z-score [2] | z-score [3] | z-score [4] | z-score [5]
CCCC[C@H]1C[C@@H]1[C@@H]1N(C(C)=O)[C@H](c2cccc(OC)c2)CC12CC2 | -0.233 (inactive) | -1.04 | -0.313 | -3.27 (inactive) | 0.368 (inactive) | 0.638 (inactive)
O=C(O)[C@H](Cc1ccccc1)n1cc(C2(O)CCCCC2)nn1 | -0.0467 (inactive) | 0.0248 | 0.074 | -1.04 (inactive) | 0.402 (inactive) | -0.535 (inactive)
C=CCOC(=O)[C@@H]1[C@H]2C(=O)O[C@H](c3ccccc3)[C@H](c3ccccc3)N2[C@H](c2ccc(OCCOC(=O)[C@H]3C[C@H]4C(=O)N[C@@H](CCCCN(C)C)C(=O)N4[C@H]3c3ccc(O)cc3)cc2)[C@@]12C(=O)Nc1ccc(I)cc12 | 0.94 (inactive) | 0.849 | -1.92 | 5.3 (inactive) | 0.289 (inactive) | 0.419 (inactive)
COC(=O)C1=CC(CCCO)=CC(c2cccs2)N(Cc2cc3c(cc2Br)OCO3)C=C1C(=O)OC (configuration not stated) | 1.07 (inactive) | 0.763 | -1.26 | -4.49 (inactive) | 0.132 (inactive) | 0.454 (inactive)
CC(C)OC(=O)CC(=O)CC(O)c1cccc([N+](=O)[O-])c1 (configuration not stated) | 0.52 (inactive) | 0.089 | -0.165 | -0.516 (inactive) | -0.242 (inactive) | -0.299 (inactive)
CCCCCC1=C2CNC(Cc3ccccc3)(C(=O)OC)C=C2C(C)C1=O (configuration not stated) | -0.186 (inactive) | 0.247 | -0.662 | -8.44 (active) | 1.14 (inactive) | 0.846 (inactive)
CN1C(=O)C2C=CC(C(O)c3ccc(-c4ccccc4)s3)N(NC(=O)OC(C)(C)C)C2C1=O (configuration not stated) | 0.359 (inactive) | 0.912 | 0.428 | -4.15 (inactive) | 0.307 (inactive) | 0.239 (inactive)
COCC(=C=CC[C@H](O)c1ccccc1OCCO)C[C@H](O)COCc1ccccc1 | 0.195 (inactive) | 0.148 | -1.77 | -4.37 (inactive) | 0.141 (inactive) | 0.058 (inactive)
NC(=O)NCC#Cc1ccc2c(c1)[C@]1(C(=O)N2)[C@H](c2ccc(OCCO)cc2)N2[C@H](c3ccccc3)[C@H](c3ccccc3)OC(=O)[C@H]2[C@@H]1C(=O)O | 0.348 (inactive) | -0.0846 | -1.17 | -5.33 (inactive) | 0.31 (inactive) | 0.2 (inactive)
C=C(COC)C(=O)CC[C@H](OC(=O)c1cccnc1)c1ccc(OCCO)cc1 | 1.08 (inactive) | 0.447 | -0.711 | -5.58 (inactive) | 0.35 (inactive) | 0.343 (inactive)
CO[C@H]1O[C@H](CO)[C@@H](OC(=O)Nc2ccccc2)[C@H](OC(=O)Nc2ccccc2)[C@H]1OC(=O)Nc1ccccc1 | 0.142 (inactive) | 0.69 | -2.51 | -6.21 (inactive) | -0.0874 (inactive) | 0.511 (inactive)
CC(=O)NCCCC[C@@H]1NC(=O)[C@H]2C[C@@H](C(=O)NCCCCCCNC(=O)CS)[C@@H](c3cccc(OCCO)c3)N2C1=O | 2.82 (inactive) | 0.349 | 0.287 | -4.38 (inactive) | 0.0478 (inactive) | 1.23 (inactive)
CN1C(=O)C2C(C3CC3)C=C3CN(Cc4cccc(Cl)c4)[C@@H]([C@@H](O)Cc4ccccc4)C3C2C1=O (some centres not stated) | 0.163 (inactive) | 0.74 | -0.185 | -4.6 (inactive) | -1.34 (inactive) | -2.37 (inactive)
CN(C)CCCNC(=O)[C@@H]1c2ccccc2C(=O)N(Cc2ccccc2C(F)(F)F)[C@H]1c1ccc(CO)cc1 | -0.638 (inactive) | 0.0067 | -0.944 | -2.62 (inactive) | -0.316 (inactive) | -0.164 (inactive)
C[C@@H]1ON(c2ccccc2)[C@H](c2ccccc2)[C@H]1C(=O)O | -0.117 (inactive) | 0.0627 | -0.413 | -0.711 (inactive) | 0.0099 (inactive) | 0.203 (inactive)
C=CCOC(=O)[C@H]1[C@@H]2C(=O)O[C@@H](c3ccccc3)[C@@H](c3ccccc3)N2[C@@H](c2ccc(OCCOC(=O)[C@H]3C[C@H]4C(=O)N[C@@H](CC(C)C)C(=O)N4[C@H]3c3ccc(O)cc3)cc2)[C@]12C(=O)Nc1ccccc12 | 0.386 (inactive) | 0.818 | -1.49 | 0.832 (inactive) | 0.109 (inactive) | -0.0249 (inactive)
COc1ccc([Si](C)(C)[C@H]2[C@H](CCO)O[C@@]3(C(=O)N(Cc4cccc(N5C(=O)c6ccccc6Oc6ccccc65)c4)c4ccccc43)[C@@H]2C)cc1 | 0.505 (inactive) | 0.571 | -2.82 | -0.884 (inactive) | -0.432 (inactive) | -0.702 (inactive)

Reference: PubChem BioAssay
